According to ChEMBL document CHEMBL1961873, “Compounds: GSK PKIS; Assays: Nanosyn kinase panel” (2012):

How the values were obtained:
[1] = biological target: Leukocyte tyrosine kinase receptor (Homo sapiens) (UniProt P29376); settings: at 1 µM;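 note: each value is the mean inhibition of LTK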
[2] = biological target: Tyrosine-protein kinase Lyn (Homo sapiens) (UniProt P07948); settings: at 0.1 µM
[3] = biological target: Tyrosine-protein kinase Lyn (Homo sapiens) (UniProt P07948); settings: at 1 µM
[4] = biological target: Tyrosine-protein kinase Lyn (Homo sapiens) (UniProt P07948); settings: at 0.1 µM; remark: listed apart in the source
[5] = biological target: Tyrosine-protein kinase Lyn (Homo sapiens) (UniProt P07948); settings: at 1 µM; remark: listed apart in the source
[6] = biological target: T1, Tyrosine-protein kinase Mer (Homo sapiens) (UniProt Q12866); settings: at 0.1 µM
T1 sequence (whole entry): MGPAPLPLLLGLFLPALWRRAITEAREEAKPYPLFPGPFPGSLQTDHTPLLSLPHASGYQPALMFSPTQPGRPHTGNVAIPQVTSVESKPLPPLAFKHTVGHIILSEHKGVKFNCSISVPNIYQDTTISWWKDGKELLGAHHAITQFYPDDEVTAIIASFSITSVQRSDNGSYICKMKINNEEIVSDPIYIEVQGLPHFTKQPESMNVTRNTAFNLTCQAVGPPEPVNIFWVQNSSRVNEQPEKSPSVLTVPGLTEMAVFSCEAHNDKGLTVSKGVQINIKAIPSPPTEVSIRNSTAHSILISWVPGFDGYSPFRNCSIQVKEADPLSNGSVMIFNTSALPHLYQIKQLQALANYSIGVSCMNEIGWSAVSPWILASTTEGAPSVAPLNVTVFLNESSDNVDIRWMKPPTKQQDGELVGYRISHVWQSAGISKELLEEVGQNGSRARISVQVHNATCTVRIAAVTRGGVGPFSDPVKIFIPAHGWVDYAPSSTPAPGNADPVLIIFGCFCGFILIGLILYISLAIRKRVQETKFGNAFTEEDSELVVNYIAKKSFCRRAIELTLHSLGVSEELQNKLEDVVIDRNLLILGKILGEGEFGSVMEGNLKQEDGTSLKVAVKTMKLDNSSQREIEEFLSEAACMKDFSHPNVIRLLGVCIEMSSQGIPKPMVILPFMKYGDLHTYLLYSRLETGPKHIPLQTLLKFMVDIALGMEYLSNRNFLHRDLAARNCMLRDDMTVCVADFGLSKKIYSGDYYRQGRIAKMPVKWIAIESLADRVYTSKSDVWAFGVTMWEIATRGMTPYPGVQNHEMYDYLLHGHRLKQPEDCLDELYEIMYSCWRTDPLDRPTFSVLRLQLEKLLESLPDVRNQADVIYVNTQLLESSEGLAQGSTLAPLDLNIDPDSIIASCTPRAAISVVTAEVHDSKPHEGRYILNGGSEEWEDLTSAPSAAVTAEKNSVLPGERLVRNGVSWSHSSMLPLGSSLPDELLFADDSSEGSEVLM

[7] = biological target: T1, Tyrosine-protein kinase Mer (Homo sapiens); settings: at 1 µM
[8] = biological target: Hepatocyte growth factor receptor (Homo sapiens) (UniProt P08581); settings: at 0.1 µM
[9] = biological target: Hepatocyte growth factor receptor (Homo sapiens) (UniProt P08581); settings: at 1 µM
[10] = biological target: T2, Muscle, skeletal receptor tyrosine-protein kinase (Homo sapiens) (UniProt O15146); settings: at 0.1 µM
T2 sequence (whole entry): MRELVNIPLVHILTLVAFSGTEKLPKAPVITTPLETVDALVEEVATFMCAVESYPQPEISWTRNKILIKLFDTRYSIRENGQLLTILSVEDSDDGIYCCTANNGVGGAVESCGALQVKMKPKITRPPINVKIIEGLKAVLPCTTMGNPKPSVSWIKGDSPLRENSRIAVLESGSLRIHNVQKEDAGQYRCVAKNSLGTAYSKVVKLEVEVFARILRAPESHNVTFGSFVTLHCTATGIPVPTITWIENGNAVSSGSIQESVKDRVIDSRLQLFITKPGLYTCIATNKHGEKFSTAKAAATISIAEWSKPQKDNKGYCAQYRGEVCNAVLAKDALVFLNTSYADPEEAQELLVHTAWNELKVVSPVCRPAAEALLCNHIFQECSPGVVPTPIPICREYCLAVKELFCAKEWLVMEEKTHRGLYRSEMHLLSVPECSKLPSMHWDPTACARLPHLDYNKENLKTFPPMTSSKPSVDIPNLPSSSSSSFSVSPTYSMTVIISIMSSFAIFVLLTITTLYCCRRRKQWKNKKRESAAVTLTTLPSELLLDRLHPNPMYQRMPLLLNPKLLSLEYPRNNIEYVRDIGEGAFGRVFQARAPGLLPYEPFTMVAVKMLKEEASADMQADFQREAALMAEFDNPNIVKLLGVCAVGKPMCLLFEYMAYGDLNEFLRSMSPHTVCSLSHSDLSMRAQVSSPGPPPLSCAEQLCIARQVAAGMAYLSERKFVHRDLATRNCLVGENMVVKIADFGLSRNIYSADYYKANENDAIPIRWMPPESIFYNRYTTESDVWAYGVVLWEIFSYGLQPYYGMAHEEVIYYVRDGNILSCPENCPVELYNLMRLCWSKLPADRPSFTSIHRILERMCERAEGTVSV

[11] = biological target: T2, Muscle, skeletal receptor tyrosine-protein kinase (Homo sapiens); settings: at 1 µM
[12] = biological target: Platelet-derived growth factor receptor alpha (Homo sapiens) (UniProt P16234); settings: at 0.1 µM
[13] = biological target: Platelet-derived growth factor receptor alpha (Homo sapiens) (UniProt P16234); settings: at 1 µM
[14] = tested on: Platelet-derived growth factor receptor alpha (Homo sapiens), P16234 [D842V]; settings: at 0.1 µM
[15] = tested on: Platelet-derived growth factor receptor alpha (Homo sapiens), P16234 [D842V]; settings: at 1 µM
[16] = tested on: Platelet-derived growth factor receptor alpha (Homo sapiens), P16234 [T674I]; settings: at 0.1 µM
[17] = tested on: Platelet-derived growth factor receptor alpha (Homo sapiens), P16234 [T674I]; settings: at 1 µM
[18] = tested on: Platelet-derived growth factor receptor alpha (Homo sapiens), P16234 [V561D]; settings: at 0.1 µM
[19] = tested on: Platelet-derived growth factor receptor alpha (Homo sapiens), P16234 [V561D]; settings: at 1 µM
[20] = biological target: Platelet-derived growth factor receptor beta (Homo sapiens) (UniProt P09619); settings: at 0.1 µM;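 note: reported value is the mean percent inhibition of the kinase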
Chain of Platelet-derived growth factor receptor beta (Homo sapiens) (P09619 whole entry): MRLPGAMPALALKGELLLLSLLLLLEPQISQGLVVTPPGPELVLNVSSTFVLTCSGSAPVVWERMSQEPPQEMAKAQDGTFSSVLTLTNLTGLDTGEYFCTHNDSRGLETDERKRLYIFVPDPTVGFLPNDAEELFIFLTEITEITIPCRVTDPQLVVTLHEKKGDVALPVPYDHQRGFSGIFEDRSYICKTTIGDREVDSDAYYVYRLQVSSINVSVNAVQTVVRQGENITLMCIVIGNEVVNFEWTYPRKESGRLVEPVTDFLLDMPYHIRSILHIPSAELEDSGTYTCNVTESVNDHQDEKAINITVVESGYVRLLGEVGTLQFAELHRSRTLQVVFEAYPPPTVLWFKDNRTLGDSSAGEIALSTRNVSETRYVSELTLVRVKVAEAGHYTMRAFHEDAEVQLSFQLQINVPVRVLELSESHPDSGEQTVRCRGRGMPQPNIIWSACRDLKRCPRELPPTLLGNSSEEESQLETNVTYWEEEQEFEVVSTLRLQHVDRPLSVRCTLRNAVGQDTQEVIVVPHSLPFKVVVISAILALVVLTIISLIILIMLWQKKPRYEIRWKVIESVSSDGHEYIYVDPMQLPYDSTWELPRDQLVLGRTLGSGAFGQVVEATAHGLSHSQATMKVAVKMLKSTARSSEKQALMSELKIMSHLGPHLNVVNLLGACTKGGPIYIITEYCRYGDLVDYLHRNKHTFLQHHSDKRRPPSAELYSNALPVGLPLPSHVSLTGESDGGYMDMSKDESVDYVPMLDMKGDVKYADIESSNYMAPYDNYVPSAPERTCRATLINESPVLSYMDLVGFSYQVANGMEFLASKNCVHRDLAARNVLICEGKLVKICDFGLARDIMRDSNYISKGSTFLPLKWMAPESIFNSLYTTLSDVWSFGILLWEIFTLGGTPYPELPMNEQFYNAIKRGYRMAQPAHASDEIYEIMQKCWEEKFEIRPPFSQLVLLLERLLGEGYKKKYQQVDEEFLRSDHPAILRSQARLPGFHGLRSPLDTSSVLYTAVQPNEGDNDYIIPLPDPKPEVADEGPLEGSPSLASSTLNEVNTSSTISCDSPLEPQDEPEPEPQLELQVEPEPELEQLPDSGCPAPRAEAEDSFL

Chain of Platelet-derived growth factor receptor alpha (Homo sapiens) (P16234 whole entry): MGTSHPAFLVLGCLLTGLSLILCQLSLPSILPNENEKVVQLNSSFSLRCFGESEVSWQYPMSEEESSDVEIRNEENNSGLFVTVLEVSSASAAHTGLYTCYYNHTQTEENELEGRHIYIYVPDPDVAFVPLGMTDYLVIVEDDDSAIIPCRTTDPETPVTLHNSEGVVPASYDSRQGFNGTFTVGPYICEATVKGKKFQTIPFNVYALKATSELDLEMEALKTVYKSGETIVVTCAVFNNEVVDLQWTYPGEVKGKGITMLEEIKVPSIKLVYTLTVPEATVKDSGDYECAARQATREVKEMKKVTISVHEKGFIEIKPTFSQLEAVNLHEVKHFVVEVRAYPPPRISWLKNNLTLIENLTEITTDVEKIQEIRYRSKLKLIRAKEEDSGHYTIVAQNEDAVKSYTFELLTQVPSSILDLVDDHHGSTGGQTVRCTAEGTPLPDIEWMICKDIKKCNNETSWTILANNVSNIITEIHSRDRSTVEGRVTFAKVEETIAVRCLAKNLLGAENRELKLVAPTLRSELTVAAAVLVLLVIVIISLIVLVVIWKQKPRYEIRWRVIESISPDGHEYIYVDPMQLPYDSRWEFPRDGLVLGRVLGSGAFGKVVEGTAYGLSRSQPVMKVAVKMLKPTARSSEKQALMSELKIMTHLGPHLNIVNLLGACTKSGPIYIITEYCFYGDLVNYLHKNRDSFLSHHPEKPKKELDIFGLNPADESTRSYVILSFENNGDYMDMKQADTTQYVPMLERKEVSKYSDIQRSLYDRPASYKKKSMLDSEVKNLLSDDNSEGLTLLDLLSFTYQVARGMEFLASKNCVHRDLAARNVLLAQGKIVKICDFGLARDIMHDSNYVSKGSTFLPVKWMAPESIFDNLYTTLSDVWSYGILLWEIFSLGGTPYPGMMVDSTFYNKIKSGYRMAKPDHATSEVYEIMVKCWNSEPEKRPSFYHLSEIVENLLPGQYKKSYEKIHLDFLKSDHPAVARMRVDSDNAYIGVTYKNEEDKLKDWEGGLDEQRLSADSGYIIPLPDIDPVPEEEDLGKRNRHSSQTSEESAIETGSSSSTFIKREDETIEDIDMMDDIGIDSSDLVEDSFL
Chain of Platelet-derived growth factor receptor alpha (Homo sapiens), P16234 [V561D] (P16234 whole entry V561D): as the sequence (P16234 whole entry) above, with V561D counted along it
Chain of Leukocyte tyrosine kinase receptor (Homo sapiens) (P29376 whole entry): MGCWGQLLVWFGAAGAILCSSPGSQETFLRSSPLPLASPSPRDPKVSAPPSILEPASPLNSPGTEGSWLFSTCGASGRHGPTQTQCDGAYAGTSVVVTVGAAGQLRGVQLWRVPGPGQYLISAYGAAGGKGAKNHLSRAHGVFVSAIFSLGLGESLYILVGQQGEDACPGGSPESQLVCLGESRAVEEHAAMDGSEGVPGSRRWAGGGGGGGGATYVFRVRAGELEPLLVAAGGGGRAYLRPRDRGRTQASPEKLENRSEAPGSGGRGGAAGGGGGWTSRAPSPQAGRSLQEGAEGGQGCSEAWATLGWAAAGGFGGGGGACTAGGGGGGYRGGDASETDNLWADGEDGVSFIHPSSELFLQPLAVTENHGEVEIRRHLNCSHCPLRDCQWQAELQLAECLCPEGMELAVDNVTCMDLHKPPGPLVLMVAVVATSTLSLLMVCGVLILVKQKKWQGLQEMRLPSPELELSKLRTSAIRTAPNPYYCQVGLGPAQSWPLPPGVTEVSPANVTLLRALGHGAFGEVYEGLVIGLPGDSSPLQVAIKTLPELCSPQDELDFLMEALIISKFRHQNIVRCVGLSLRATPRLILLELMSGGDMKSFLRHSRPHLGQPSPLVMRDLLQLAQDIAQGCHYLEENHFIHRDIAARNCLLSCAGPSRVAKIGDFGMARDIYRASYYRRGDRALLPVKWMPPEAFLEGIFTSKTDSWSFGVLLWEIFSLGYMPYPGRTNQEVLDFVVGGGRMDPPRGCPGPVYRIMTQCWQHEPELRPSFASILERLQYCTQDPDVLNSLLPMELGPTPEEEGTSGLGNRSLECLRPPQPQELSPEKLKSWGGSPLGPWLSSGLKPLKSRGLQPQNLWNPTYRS
Chain of Tyrosine-protein kinase Lyn (Homo sapiens) (P07948 2-512 limits assumed): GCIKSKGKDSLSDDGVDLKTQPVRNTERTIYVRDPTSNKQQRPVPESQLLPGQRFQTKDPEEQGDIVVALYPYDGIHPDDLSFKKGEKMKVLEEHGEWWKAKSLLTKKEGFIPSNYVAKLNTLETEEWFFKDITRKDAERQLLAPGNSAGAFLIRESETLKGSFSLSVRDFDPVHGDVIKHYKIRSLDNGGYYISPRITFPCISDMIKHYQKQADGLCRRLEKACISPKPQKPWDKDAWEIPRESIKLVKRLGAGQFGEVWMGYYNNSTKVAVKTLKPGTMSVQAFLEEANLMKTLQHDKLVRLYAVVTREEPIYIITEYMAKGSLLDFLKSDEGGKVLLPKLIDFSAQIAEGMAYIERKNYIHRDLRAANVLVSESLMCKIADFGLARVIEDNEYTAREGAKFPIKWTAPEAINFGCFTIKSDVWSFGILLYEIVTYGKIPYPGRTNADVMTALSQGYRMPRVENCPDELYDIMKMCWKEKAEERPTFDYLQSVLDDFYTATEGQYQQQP

Row | SMILES | inhibition [1] [%] | inhibition [2] [%] | inhibition [3] [%] | inhibition [4] [%] | inhibition [5] [%] | inhibition [6] [%] | inhibition [7] [%] | inhibition [8] [%] | inhibition [9] [%] | inhibition [10] [%] | inhibition [11] [%] | inhibition [12] [%] | inhibition [13] [%] | inhibition [14] [%] | inhibition [15] [%] | inhibition [16] [%] | inhibition [17] [%] | inhibition [18] [%] | inhibition [19] [%] | inhibition [20] [%]
1 | CN(c1ccc(NC(=O)Nc2c(Cl)cccc2Cl)cc1)c1ccnc(Nc2cccc(CS(C)(=O)=O)c2)n1 | 1.45 | 29.7 | 64.8 | 27.1 | 60.9 | 14.6 | 29.6 | 80.8 | 85 | 72.8 | 89.9 | 69.3 | 86.6 | 6.78 | 28.6 | 72.1 | 97.5 | 78.7 | 91.2 | 52.4
2 | COc1cc(Nc2ncc3c(C)nc(-c4cccc(C(F)(F)F)c4)n3n2)cc(OC)c1OC | 4.56 | 8.46 | 27.6 | 5.92 | 21.9 | 1.71 | 4.47 | 8.25 | 9.19 | 3.85 | 19 | 13 | 25.8 | 2.68 | 13.1 | 7.3 | 8.12 | 5.66 | 14.6 | 10.3
3 | FC(F)(F)c1cccc(Nc2nccc(-c3cnn4nc(-c5ccccc5)ccc34)n2)c1 | 0.52 | 0.75 | 3.22 | 0.52 | 2.95 | -0.58 | 0.62 | -0.38 | 0.28 | 1.03 | 0.42 | 7.91 | 42.6 | 4.44 | 33.6 | 3.36 | 9.98 | 6.8 | 39.2 | 7.48
4 | CCS(=O)(=O)c1ccc(OC)c(Nc2ncc(-c3cccc(-c4ccccc4F)c3)o2)c1 | 4.54 | 14.8 | 62.5 | 10.6 | 55.8 | 0.82 | 3 | 2.87 | 3.52 | 2.39 | 5.48 | 10.8 | 49.7 | 6.19 | 32.1 | 3.61 | 6.31 | 18.5 | 60.4 | 17.1
5 | O=C1Nc2ccccc2/C1=C/Nc1ccc(-n2cncn2)cc1 | 7.47 | 6.77 | 21.6 | 4.42 | 17.3 | 1.28 | 5.61 | 5.14 | 13.6 | 3.92 | 30.9 | 10.5 | 45.5 | 4.56 | 24.2 | 13.1 | 67.2 | 10.8 | 44.8 | 7.25
6 | COc1ccc2ncn(-c3cc(O[C@H](C)c4ccccc4Cl)c(C(N)=O)s3)c2c1 | 2.89 | 3.82 | 5.65 | 2.15 | 2.91 | 2.41 | 4.42 | 4.37 | 4.23 | 2.62 | 15 | 10.4 | 23.1 | 2.8 | 11.8 | 0.85 | 9.98 | 4.37 | 16.6 | 5.46
7 | COc1cc(Nc2ncc(-c3ccccc3)o2)cc(OC)c1OC | 1.47 | 7.48 | 47.8 | 5.8 | 46.5 | 3.23 | 3.53 | 2.19 | 2.13 | 1.59 | 14.5 | 17.7 | 69.6 | 9.16 | 43 | 27.4 | 77.7 | 35.7 | 76.1 | 23
8 | NS(=O)(=O)c1ccc(N/N=C2\C(=O)Nc3ccc(C(=O)NCCCn4ccnc4)cc32)cc1 | 7.11 | 6.54 | 16.1 | 4.32 | 12.4 | 1.34 | 6.35 | 2.76 | 12 | 4.66 | 21.6 | 10.6 | 54.2 | 13 | 57.8 | 5.56 | 12.4 | 11.6 | 47 | 23.1
9 | CN1CCN(CCCNc2nc3ccc(Oc4ccc(NC(=O)Nc5cc(C(F)(F)F)ccc5F)cc4)cc3[nH]2)CC1 | -0.03 | 1.76 | 13.2 | 0.61 | 9.37 | 2.04 | 6.67 | 5.66 | 8.95 | 15 | 59.2 | 32.6 | 76.4 | 2.11 | 4.41 | 29.5 | 90.7 | 36 | 80.7 | 14.1
10 | COc1ccc2cc(-c3c(-c4ccncc4)nc(-c4ccc([S+](C)[O-])cc4C)n3C)ccc2c1 (stereo not given) | 2.92 | 2 | 21.4 | 0.52 | 16.8 | 0.82 | 9.89 | -1.42 | 3.32 | 0.94 | 0.57 | 0.98 | 12.4 | -0.45 | 2.27 | 0.22 | 2.22 | -2.47 | 5.84 | 0.23
11 | NC(=O)c1ccc(Oc2nccc(-c3c(-c4ccc(F)cc4)ncn3C3CCNCC3)n2)cc1 | 4.14 | 4.17 | 5.34 | 1.86 | 4.92 | 3.18 | 6.79 | 13.2 | 8.14 | 3.97 | 9.48 | 5.32 | 10.6 | 2.12 | 4.3 | 2.24 | 6.2 | 5.07 | 7.97 | 4.31
12 | COc1cc2ncn(-c3cc(OCc4cccs4)c(C(N)=O)s3)c2cc1OC | 7.14 | 4.29 | 22.6 | 2.41 | 19.3 | 3.4 | 10.7 | 8.19 | 13.4 | 4.86 | 12.1 | 36 | 77.6 | 19.4 | 72.8 | 7.11 | 57.7 | 24.7 | 72.9 | 31.2
13 | O=C(Nc1n[nH]c2cc(-c3cc(F)ccc3F)ccc12)C1CC1 | 2.7 | 5.22 | 5.51 | 3.27 | 2.53 | 0.82 | 2.71 | 6.12 | 4.36 | 3.35 | 10.1 | 7.53 | 18.3 | 2.07 | 7.89 | 5.2 | 9.61 | 3.2 | 13.2 | 3.6
